# Measured values from PubChem BioAssay (NCI).
# The panel holds about 83,000 compounds, 20% with a hit somewhere; the sample as a whole holds those more often.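 Results are percent growth after 48 hours of single-concentration exposure. 100 means growth as in untreated cells, lower positive values show inhibition; negative values down to -100 show cell death.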 Unmarked numbers belong to inactive results. Activity calls are given as the source filed them.
# Tested on: HOP-92 NSCLC
# Assay: NCI-60 one-dose screen, 48 h (100 = growth as untreated, 0 = no growth, -100 = all killed)
# Settings: 10 µM
# Procedure: Growth inhibition of the HOP-92 human Non-Small Cell Lung tumor cell line is measured as a screen for anti-cancer activity. Cells are grown in 96 well plates and exposed to the test compound for 48 hours. Compounds are tested at a single concentration, which is 10^-5 M for most compounds. The reported endpoint is percent growth (GI% or GIPRCNT), where numbers from 0 - 100% represent growth inhibition, and numbers from -100% - 0 represent cell death. For example, a value of 40 represents 60% growth inhibition. A value of 0 means no net growth occurred over the course of the experiment. A value of -40 indicates 40% of cells at the beginning of the experiment died by the end of the experiment. A value of -100 means all cells are dead at the end of the experiment.
# NCI-60 Human Tumor Cell Lines Screen was performed using the standard one-dose NCI protocol, which is described in more detail at https://dtp.cancer.gov/discovery_development/nci-60/default.htm.
# Compounds with GIPRCNT values below 10 were considered active. Activity score was based on GIPRCNT using the following formula: […]
# Score is 0 for GIPRCNT values of 100 or above, 50 for GIPRCNT values of 0, and 100 for GIPRCNT values of -100.
row,SMILES,growth
1,O=C(Nc1ccc(N=Cc2c(O)[nH]c3ccccc23)cc1)Nc1nccs1,49.8%
2,Cc1ccc(CSc2nc(-c3ccc(Cl)cc3)c(C#N)c(N3CCNCC3)n2)cc1,15.9%
3,CC(=O)c1cc(C(=O)c2ccc(Br)cc2)n2cc(C)cc(C)c12,99%
4,CC(Nc1c(C#N)cnc2ccc(-c3cnc(N)nc3)cc12)c1ccccc1 (stereo not given),-17.3% (active)
5,COc1ccc2c(c1)Oc1nc(N)c(C#N)c(N)c1C2Sc1ccc(C)cc1 (stereo not given),-35.9% (active)
6,O=C1CCC(N2C(=O)c3ccc(NS(=O)(=O)c4ccccc4OC(F)(F)F)cc3C2=O)C(=O)N1 (stereo not given),-2.41% (active)
7,C=C(C=O)[C@@H]1CC[C@]2(C)[C@H](C(=O)C=C3[C@H]4C[C@](C)(C(=O)OC)CC[C@]4(C)CC[C@]32C)[C@@]1(C)CCC#N,-35.2% (active)
8,C=C(C)[C@@H]1CC[C@]2(C(=O)NCCCCCN(CCC#N)CCC#N)CC[C@]3(C)[C@H](CC[C@@H]4[C@@]5(C)CCC(=O)C(C)(C)[C@@H]5CC[C@]43C)[C@@H]12,97%
9,COC(=O)c1ccc(NC2=C/C(=N/S(=O)(=O)c3ccc(C(=O)O)cc3)c3ccccc3C2=O)cc1,23.3%
10,COc1cc2oc(-c3cccc(NC(=O)c4cc(N)ccc4Cl)c3)cc(=O)c2c(OC)c1OC,51.9%
11,Nc1nc(Nc2ccccc2SSc2ccccc2Nc2nc(N)nc(-c3ccccc3)n2)nc(-c2ccccc2)n1,69.7%
12,CN(Cc1ccccc1)S(=O)(=O)/N=C1\NC(=O)NC1=C(Cl)Cl,73.7%
13,COc1ccc(-c2nc(C(Cl)Cl)nc3cc(-c4ccccc4)nn23)cc1,-14.8% (active)
14,COc1ccc(NC(=O)CSc2nnc(-c3ccc4nc(-c5ccc(OC)c(OC)c5)[nH]c4c3)o2)cc1OC,85.6%
15,COC(=O)C1(C)CCC[C@]2(C)[C@H]3C[C@H]4C(C(C)C)=C[C@]3(CC[C@@H]12)[C@H]1[C@@H]4[C@@H](OC(=O)c2ccco2)CC[C@@H]1OC(=O)c1ccco1 (stereo not given in full),102%
16,CCCC(=O)NC(c1cccnc1)c1cc(C(C)(C)C)c2cccnc2c1O (stereo not given),50.5%
17,O=C(CSc1nc2ccccc2c(=O)n1-c1ccc(Cl)cc1)N/N=C/c1ccc(N2CCCCC2)cc1,62.3%
18,Nc1ccccc1NC(=O)c1ccc(NC(=O)C/C=C/c2cccnc2)cn1,-7.8% (active)
19,CCOc1ccc(NC2=C(Cl)C(=O)c3nc(C)ccc3C2=O)cc1,-87% (active)
20,O=S(=O)(NCCCNc1nccc(-c2[nH]c(-c3ccccc3)nc2-c2ccc(Cl)c(O)c2)n1)c1ccc(Br)cc1,46%

row,SMILES,growth
1,Cc1cc2nc(C(Cl)Cl)nc(-c3cccs3)n2n1,-10.8% (active)
2,CC1(C)CC[C@]2(C(=O)N3CCOCC3)CC[C@]3(C)C(=CC[C@@H]4[C@@]5(C)C/C(=C/c6ccco6)C(=O)C(C)(C)[C@@H]5CC[C@]43C)[C@@H]2C1,77.8%
3,NC(=O)c1c(NC(=O)c2ccc(F)cc2F)sc2c1CCC(=O)C2,66.1%
4,CC1=CC(=O)C2=C(C)CC(OC(=O)CCc3ccccc3)[C@@H]3[C@H](OC(=O)[C@@H]3C)[C@@H]12 (stereo not given in full),92.6%
5,COc1c(N2CC3CCCNC3C2)c(F)cc2c(=O)c(C(=O)N/N=C/c3ccc4c(c3)OCO4)cn(C3CC3)c12 (stereo not given),67.4%
6,c1ccc(C(c2nc3ncncc3[nH]2)N2CSc3nc4ncncc4n3C2)cc1 (stereo not given),64.9%
7,CC(=O)c1ccc(Nc2nc(SCC(C)C)nc(-c3ccc(F)cc3)c2C#N)cc1,118%
8,C#CCOc1ccc(/C=N\Nc2nc(-c3ccc(C)cc3)cs2)cc1OC,73.3%
9,COc1ccc(N2CCN(C3=C(Cl)C(=O)C(C)=C(C)C3=O)CC2)cc1,102%
10,O=c1[nH]c2ccccc2cc1CSc1ccccc1Nc1nccc(-c2ccc(Cl)cc2)n1,83.5%
11,CCCn1cnc2c(c1=N)C(c1ccc(F)cc1)c1sc3c(C)cccc3c1O2 (stereo not given),33.5%
12,Cc1nc2ncc(-c3ccc4ncnc(NCc5ccccc5)c4c3)cc2[nH]1,17.4%
13,COc1cc(-c2ccc3ncnc(NCc4ccccc4)c3c2)cnc1OC,5.49% (active)
14,COc1cc(/C=C2\C(=O)Nc3cc(Cl)ccc32)ccc1OCc1ccc(F)cc1,89.2%
15,O=C1CC(=O)N2CSCN(C(c3ccccc3)c3nc4ncncc4[nH]3)C2=N1 (stereo not given),112%
16,Fc1ccc(-c2cc3nc(C(Cl)Cl)nc(-c4ccc(F)cc4)n3n2)cc1,-3.1% (active)
17,CCCn1cnc2c(c1=N)C(c1ccc(F)cc1)c1sc3c(CC)cccc3c1O2 (stereo not given),34.2%
18,COc1cc(/C=C2\C(=O)Nc3ccccc32)ccc1OCc1ccc(F)cc1,99.8%
19,COc1cc(-c2nc(SCCC(C)C)nc(NNC(=O)c3ccncc3)c2C#N)cc(OC)c1OC,32.9%
20,C=CCn1c(-c2nc3ccc(C(=C(C#N)C#N)c4ccccc4)cc3[nH]2)cc2cc(Br)ccc21,63%
